In PubChem BioAssay (Tox21):
Records with an inconclusive call do not appear. Active and inactive are the calls of the source. Unless noted, calls follow the shape of the dose curve; as a rule, active = well fitted curve in the direction sought with a large enough effect in the repeat runs; inconclusive = weak or mixed curves; inactive = no such curve, though single readings can be large; an effect the other way counts as inactive or inconclusive.

How the values were obtained:
[1] = qHTS assay to identify small molecule agonists of the vitamin D receptor (VDR) signaling pathway - cell viability counter screen (AID 743224); also: series mostly up to about 63 µM; % is scaled to controls: 0 for no effect and ±100 for the full control effect; nearly all actives have a fitted effect of over 50% in size
In short: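 Cells: VDR-bla, 2,000/well, settled 4 h. Treatment: compounds in DMSO, 16 h, 37C/5% CO2. Readout: CellTiter-Glo luminescence after 30 min RT.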

[2] = qHTS assay to identify small molecule antagonists of the vitamin D receptor (VDR) signaling pathway - cell viability counter screen (AID 743225); also: % is scaled to controls: 0 for no effect and ±100 for the full control effect; nearly all actives have a fitted effect of over 50% in size
In short: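 Cells (VDR-UAS-bla HEK 293T) are plated, rested 4 h at 37C, dosed with compound and 3 nM final 1-alpha,25-dihydroxy vitamin D3, and incubated 16 h. Viability is taken from CellTiter-Glo luminescence in the reporter wells.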

[3] = qHTS assay to identify small molecule agonists of the NFkB signaling pathway - cell viability counter screen (AID 1159515; calls by dose curve; also: series mostly up to about 61 µM; % is scaled to controls: 0 for no effect and ±100 for the full control effect; nearly all actives have a fitted effect of over 55% in size)
In short: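 Cells are seeded (2,000 NFkB-bla ME-180 per well), rested overnight, and dosed with DMSO-dissolved compounds for 5 hr at 37 C. Viability is then read by CellTiter-Glo luminescence after 30 min at room temperature.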

[4] = qHTS assay to identify small molecule agonists of the endoplasmic reticulum stress response signaling pathway (AID 1159516; active = well fitted activation curve with a large enough effect in the signal ratio in the repeat runs, not every such curve was filed as active; the % refers to the signal ratio; also: % is scaled to controls: 0 for no effect and ±100 for the full control effect)
In short: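 Cells are seeded at 1,500 per well and incubated overnight. Compounds in DMSO are added for 5 hr at 37 C, then beta-lactamase FRET substrate for 2 hr at room temperature, and fluorescence at 460 and 530 nm is measured.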

[5] = qHTS assay to identify small molecule agonists of the endoplasmic reticulum stress response signaling pathway - cell viability counter screen (AID 1159517; calls by dose curve;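 also: HeLa cells carrying an ER stress response element beta-lactamase reporter; series mostly up to about 61 µM; % is scaled to controls: 0 for no effect and ±100 for the full control effect; nearly all actives have a fitted effect of over 50% in size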)
In short: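 Cytotoxicity of test compounds toward ESRE-bla HeLa cells was assessed after 5 hr exposure. The luminescent CellTiter-Glo signal was measured 30 min after reagent addition.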

[6] = qHTS assay to identify small molecule antagonists of the retinoid-related orphan receptor gamma (ROR-gamma) signaling pathway - cell viability counter screen (AID 1159520); also: nearly all actives have a fitted effect of over 50% in size; also: potency is read from the fitted curve at half-maximal effect; as to activity, negative = cytotoxicity: % is scaled to controls: 0 for no effect and ±100 for the full control effect
In short: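 Tet-on ROR gamma CHO cells (1,000/well) were plated 4 hr, given compounds in DMSO for 2 hr at 37 C, then induced with 1 uM final doxycycline for 16 hr. Viability was read as ATP by CellTiter-Glo luminescence after 30 min.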

[7] = target: Nuclear receptor ROR-gamma (Homo sapiens) (UniProt P51449); assay: qHTS assay to identify small molecule antagonists of the retinoid-related orphan receptor gamma (ROR-gamma) signaling pathway (AID 1159521; also: nearly all actives have a fitted effect of over 50% in size; also: potency is read from the fitted curve at half-maximal effect;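 as to activity change, negative = inhibition: CHO cells with doxycycline inducible ROR-gamma driving an RORE luciferase reporter; top concentration of the series differs between compounds; % is scaled to controls: 0 for no effect and ±100 for the full control effect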)
In short: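 RORγ antagonism is scored from reduced reporter luminescence in Tet-on CHO cells. Induction used 1 uM final doxycycline hyclate for 16 h at 37 C, following a 2 h compound exposure.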

[8] = qHTS assay to identify small molecule agonists of the AP-1 signaling pathway - cell viability counter screen (AID 1159525; calls by dose curve; also: nearly all actives have a fitted effect of over 55% in size)
In short: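 Each titration point was normalised to DMSO and tetra n-octyl ammonium bromide controls. The read was Cell Titer Glo luminescence after 30 min at RT, following 5 h compound exposure of ME-180 AP-1-bla cells at 37 °C.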

[9] = target: Retinoic acid receptor RXR-alpha (Homo sapiens) (UniProt P19793); assay: qHTS assay to identify small molecule agonists of the RXR signaling pathway (AID 1159527; calls by dose curve; also: % is scaled to controls: 0 for no effect and ±100 for the full control effect; nearly all actives have a fitted effect of over 35% in size)
Retinoic acid receptor RXR-alpha (Homo sapiens), sequence (P19793 whole entry, looked up): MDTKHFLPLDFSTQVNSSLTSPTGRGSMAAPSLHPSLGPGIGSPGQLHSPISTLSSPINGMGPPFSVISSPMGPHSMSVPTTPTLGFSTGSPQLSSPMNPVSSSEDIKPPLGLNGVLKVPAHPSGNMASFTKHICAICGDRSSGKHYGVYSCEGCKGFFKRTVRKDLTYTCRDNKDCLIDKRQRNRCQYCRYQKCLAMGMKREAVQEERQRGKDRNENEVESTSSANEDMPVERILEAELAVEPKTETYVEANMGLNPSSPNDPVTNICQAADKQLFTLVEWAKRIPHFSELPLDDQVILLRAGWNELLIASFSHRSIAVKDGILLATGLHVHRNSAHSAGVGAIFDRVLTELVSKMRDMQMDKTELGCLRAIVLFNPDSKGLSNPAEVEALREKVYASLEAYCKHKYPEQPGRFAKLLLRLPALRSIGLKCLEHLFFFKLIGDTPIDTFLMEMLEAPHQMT
In short: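 qHTS of the Tox21 10K library in GeneBLAzer RXR-alpha HEK 293T cells carrying a beta-lactamase reporter […]; 16 hr treatment, 9-cis retinoic acid as agonist control, FRET read-out.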

[10] = qHTS assay to identify small molecule agonists of the AP-1 signaling pathway (AID 1159526; calls by dose curve; also: % is scaled to controls: 0 for no effect and ±100 for the full control effect)

CC(=O)N(O)CCCCCNC(=O)CCC(=O)N(O)CCCCCNC(=O)CCC(=O)N(O)CCCCCN
inactive: Potency [1] | Potency [2] | Potency [3] | Potency [4] | outcome [5] | Potency [6] | Potency [7] | Potency [8] | Potency [9]

CN1CCN(C2=Nc3ccccc3Sc3ccc(Cl)cc32)CC1
inactive: Potency [1] | Potency [2] | Potency [3] | Potency [4] | outcome [5] | Potency [6] | Potency [7] | Potency [8] | Potency [9]

CC(CN)CCCN (stereo not drawn)
inactive: Potency [1] | Potency [2] | Potency [3] | Potency [4] | outcome [5] | Potency [6] | Potency [7] | Potency [8] | Potency [10]

NC(=S)N/N=C/c1cccnc1
inactive: Potency [1] | Potency [2] | Potency [3] | Potency [4] | outcome [5] | Potency [6] | Potency [7] | Potency [8] | Potency [10]

O=C1[C@H](CC[C@H](O)c2ccc(F)cc2)[C@@H](c2ccc(O)cc2)N1c1ccc(F)cc1
inactive: Potency [1] | Potency [2] | Potency [3] | Potency [4] | outcome [5] | Potency [6] | Potency [7] | Potency [10]

CCN(CC)CCNC(C(=O)OCCC(C)C)c1ccccc1 (stereo not drawn)
inactive: Potency [1] | Potency [2] | Potency [3] | Potency [4] | outcome [5] | Potency [6] | Potency [7] | Potency [8]

CCCCc1cc2ccccc2c(OCCN(C)C)n1
inactive: Potency [1] | Potency [2] | Potency [3] | Potency [4] | outcome [5] | Potency [6] | Potency [7] | Potency [8] | Potency [9]

ClC(Cl)(Cl)c1ccc(C(Cl)(Cl)Cl)cc1
inactive: Potency [1] | Potency [2] | Potency [3] | Potency [4] | outcome [5] | Potency [6] | Potency [7] | Potency [8]

CCCCOC(=O)c1ccccc1C(=O)OCC(CC)CCCC (stereo not drawn)
inactive: Potency [1] | Potency [2] | Potency [3] | Potency [4] | outcome [5] | Potency [6] | Potency [7] | Potency [8]

CCCCOc1cc(C(=O)OCCN(CC)CC)ccc1N
inactive: Potency [1] | Potency [2] | Potency [3] | Potency [4] | outcome [5] | Potency [6] | Potency [7] | Potency [8]

O=C(C(=O)c1ccc(Br)cc1)c1ccc(Br)cc1
inactive: Potency [1] | Potency [2] | Potency [3] | Potency [4] | outcome [5] | activity, negative = cytotoxicity [6] -5.42% [at 19 µM] | activity change, negative = inhibition [7] 2.45% [at 19 µM] | viability change, negative = cytotoxic [8] 10.5% [at 15.8 µM]

C=Cc1c(C)c2cc3[nH]c(cc4nc(cc5nc(cc1[nH]2)C(C)=C5CCC(=O)O)C(CCC(=O)O)=C4C)c(C)c3C=C
active: Potency [7] 26.6 µM
inactive: Potency [2] | Potency [3] | Potency [4] | outcome [5] | Potency [6] | Potency [8]

CC(C)c1ccccc1C(C)C
inactive: Potency [1] | Potency [2] | Potency [3] | Potency [4] | outcome [5] | Potency [6] | Potency [7] | Potency [8]

COc1cc(C(C)(C)C)c(O)c(C(C)(C)C)c1
inactive: Potency [2] | Potency [3] | Potency [4] | outcome [5] | Potency [6] | Potency [7] | Potency [8]

COC(=O)C(C)=O
inactive: Potency [1] | Potency [2] | Potency [3] | Potency [4] | outcome [5] | Potency [6] | Potency [7] | Potency [10] | Potency [9]

Cn1sccc1=O
active: Potency [6] 61.1 µM | Potency [7] 30.6 µM
inactive: Potency [2] | Potency [3] | Potency [4] | outcome [5] | Potency [8]

NC(N)=N/N=C/c1c(Cl)cccc1Cl
inactive: Potency [1] | Potency [2] | Potency [3] | Potency [4] | outcome [5] | Potency [6] | Potency [7] | Potency [8]

O=C(O)[C@@H]1[C@H]2C[C@H]3c4[nH]c5ccccc5c4CCN3C[C@@H]2CC[C@@H]1O
inactive: Potency [1] | Potency [2] | Potency [3] | Potency [4] | outcome [5] | Potency [6] | Potency [7] | Potency [8]

CN(C)CCCOc1nn(Cc2ccccc2)c2ccccc12
inactive: Potency [1] | Potency [2] | Potency [3] | Potency [4] | outcome [5] | Potency [6] | Potency [7] | Potency [8]

Cc1c(Cn2ccnc2)c2ccccc2n1CCC(=O)O
inactive: Potency [1] | Potency [2] | Potency [3] | Potency [4] | outcome [5] | Potency [6] | Potency [7] | Potency [8]

Cc1cccc(C(C)(C)C)c1O
inactive: Potency [1] | Potency [2] | Potency [3] | Potency [4] | outcome [5] | Potency [6] | Potency [7] | Potency [8]

O=[N+]([O-])c1cc[n+]([O-])cc1
active: Potency [7] 9.69 µM
inactive: Potency [2] | Potency [3] | Potency [4] | outcome [5] | Potency [6] | Potency [8]

CCN(CCO)CCCC(C)Nc1ccnc2cc(Cl)ccc12 (stereo not drawn)
inactive: activity change, negative = cytotoxicity [1] 1.38% [at 5.95 µM] | viability change, negative = cytotoxic [2] -0.399% [at 6.95 µM] | activity, negative = cytotoxic [3] 7.84% [at 6.95 µM] | activation [4] -0.628% [at 6.95 µM] | activity change, negative = cytotoxicity [5] 5.2% [at 6.95 µM] | activity, negative = cytotoxicity [6] 0.752% [at 8.39 µM] | activity change, negative = inhibition [7] 13.3% [at 8.39 µM] | viability change, negative = cytotoxic [8] 2.23% [at 6.97 µM]

CCCCCCCCCO
inactive: Potency [1] | Potency [2] | Potency [3] | Potency [4] | outcome [5] | Potency [6] | Potency [7] | Potency [8]

CN(C)CC/C=C1\c2ccccc2COc2ccccc21
inactive: Potency [1] | Potency [2] | Potency [3] | Potency [4] | outcome [5] | Potency [6] | Potency [7] | Potency [8]

CCCCCOC(=O)c1ccc(O)cc1
inactive: Potency [1] | Potency [2] | Potency [3] | Potency [4] | outcome [5] | Potency [6] | Potency [7] | Potency [8]

Oc1ccc(O)c2c(O)cccc12
inactive: Potency [1] | Potency [2] | Potency [3] | Potency [4] | outcome [5] | Potency [6] | Potency [7] | Potency [8]
